We go through nine compounds from PubChem BioAssay (Tox21).

Records with an inconclusive call do not appear. Active and inactive are the calls of the source. Unless noted, the call rests on the fitted dose curve.

For test [1], the target named is Peroxisome proliferator-activated receptor delta (Homo sapiens) (UniProt Q03181). As to the kind of experiment: qHTS assay to identify small molecule agonists of the peroxisome proliferator-activated receptor delta (PPARd) signaling pathway (AID 743212). An outline of the steps:
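GeneBLAzer UAS-bla HEK293H cells carrying a PPARδ construct were exposed to compounds at 37 °C. Beta-lactamase activity was read by FRET fluorescence after 2 h at room temperature with LiveBLAzer B/G substrate.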
On the technique in general: In qHTS, concentration-response curves come from the screen itself.

Test [2] in a line: qHTS assay to identify small molecule antagonists of the peroxisome proliferator-activated receptor delta (PPARd) signaling pathway - cell viability counter screen (AID 743213; active means well fitted curve in the direction sought with a large enough effect in the repeat runs; an effect the other way counts as inactive or inconclusive; further: nearly all actives have a fitted effect of over 50% in size). An outline of the steps:
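Agonist-stimulated (L165041, 300 nM final) HEK293H PPARd UAS-bla cells are exposed to compounds for 17 h at 37 C, and ATP-based luminescence (CellTiter-Glo) from the same wells reports cytotoxicity.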

In test [3] the target is Bile acid receptor (Homo sapiens) (UniProt Q96RI1). Description: qHTS assay to identify small molecule antagonists of the farnesoid-X-receptor (FXR) signaling pathway (AID 743217; active means well fitted inhibition curve with a large enough effect in the signal ratio in the repeat runs, not every such curve was filed as active; the % refers to the signal ratio). The gist of the method: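 FXR-UAS-bla HEK 293T cells pre-incubated 5 h at 37 °C, then exposed to compounds with chenodeoxycholic acid (50 uM final) for 16 h at 37 °C. Beta-lactamase reporter read by LiveBLAzer B/G FRET substrate fluorescence after 2 h at room temperature.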
Sequence of Bile acid receptor (Homo sapiens) (Q96RI1 whole entry, looked up): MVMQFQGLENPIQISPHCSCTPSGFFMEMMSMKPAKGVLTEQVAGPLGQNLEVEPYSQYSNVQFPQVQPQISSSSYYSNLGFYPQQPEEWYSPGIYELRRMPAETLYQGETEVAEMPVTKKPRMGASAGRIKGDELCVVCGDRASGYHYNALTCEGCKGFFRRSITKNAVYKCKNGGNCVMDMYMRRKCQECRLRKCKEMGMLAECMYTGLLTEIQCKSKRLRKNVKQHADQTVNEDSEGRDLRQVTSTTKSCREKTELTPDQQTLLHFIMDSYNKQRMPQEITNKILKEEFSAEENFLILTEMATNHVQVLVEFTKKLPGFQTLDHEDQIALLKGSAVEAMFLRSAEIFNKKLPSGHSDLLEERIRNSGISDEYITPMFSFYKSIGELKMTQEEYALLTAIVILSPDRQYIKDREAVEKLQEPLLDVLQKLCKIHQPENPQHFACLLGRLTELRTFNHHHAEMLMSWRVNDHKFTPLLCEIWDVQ

Test [4] can be described thus: qHTS assay to identify small molecule agonists of the farnesoid-X-receptor (FXR) signaling pathway - cell viability counter screen (AID 743218; active means well fitted curve in the direction sought with a large enough effect in the repeat runs; an effect the other way counts as inactive or inconclusive; further: nearly all actives have a fitted effect of over 45% in size). An outline of the steps: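 FXR-UAS-bla HEK 293T cells, plated 5 h at 37 C, were exposed to compounds for 16 h at 37 C. CellTiter-Glo was then added to the same wells as the bla readout; luminescence read after 30 min at room temperature.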

The target of test [5] is Bile acid receptor (Homo sapiens) (UniProt Q96RI1). As to the kind of experiment: qHTS assay to identify small molecule agonists of the farnesoid-X-receptor (FXR) signaling pathway (AID 743220; active means well fitted activation curve with a large enough effect in the signal ratio in the repeat runs, not every such curve was filed as active; the % refers to the signal ratio). An outline of the steps:
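Beta-lactamase reporter under UAS control in GeneBLAzer FXR HEK 293T cells (5000/well) measured with LiveBLAzer FRET substrate after 2 h at room temperature. Compound exposure lasted 16 h at 37C.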

The target in test [6] is Vitamin D3 receptor (Homo sapiens) (UniProt P11473). As to the kind of experiment: qHTS assay to identify small molecule agonists of the vitamin D receptor (VDR) signaling pathway (AID 743222). The gist of the method:
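VDR-bla cells were plated 4 h at 37C/5% CO2, then exposed to compounds in DMSO for 16 h. After LiveBLAzer B/G FRET substrate addition and 2 h at room temperature, beta-lactamase reporter fluorescence was read.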

Test [7] shares this target. Description: qHTS assay to identify small molecule antagonists of the vitamin D receptor (VDR) signaling pathway (AID 743223; active means well fitted inhibition curve with a large enough effect in the signal ratio in the repeat runs, not every such curve was filed as active; the % refers to the signal ratio). An outline of the steps: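 Quantitative HTS in VDR-bla reporter cells stimulated with 1alpha,25-dihydroxyvitamin D3, 3 nM final. Compound exposure 16 h, 37C, 5% CO2. Read-out: beta-lactamase FRET substrate fluorescence, 2 h RT.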
A short description of test [8]: qHTS assay to identify small molecule agonists of the vitamin D receptor (VDR) signaling pathway - cell viability counter screen (AID 743224; active means well fitted curve in the direction sought with a large enough effect in the repeat runs; an effect the other way counts as inactive or inconclusive; further: series mostly up to about 63 µM; nearly all actives have a fitted effect of over 50% in size). An outline of the steps: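 VDR-bla cells were preincubated 4 h at 37C/5% CO2, then exposed to compounds for 16 h. After the 2 h room-temperature bla FRET read, CellTiter-Glo was added to the same wells and luminescence read after 30 min.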

Test [9] in a line: qHTS assay to identify small molecule agonists of the NFkB signaling pathway (AID 1159509; active means well fitted curve in the direction sought with a large enough effect in the signal ratio in the repeat runs, not every such curve was filed as active; the % refers to the signal ratio; further: series mostly up to about 61 µM). An outline of the steps: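 NFkB-bla ME-180 cells carry a beta-lactamase reporter under an NF-kB response element. They were plated overnight, then exposed to compounds for 5 h at 37 C. Read-out is LiveBLAzer FRET after 1.5 hr at room temperature (405 nm excitation; 460/530 nm emission).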

Test [10] is described as follows: qHTS assay to identify small molecule agonists of the NFkB signaling pathway - cell viability counter screen (AID 1159515). Further: series mostly up to about 61 µM; nearly all actives have a fitted effect of over 55% in size. An outline of the steps: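 NFkB-bla ME-180 cells, 2,000/well, were plated overnight at 37 C, 5% CO2, then exposed to compounds in DMSO for 5 hr. After the bla FRET read, CellTiter-Glo was added to the same wells; luminescence was read after 30 min at room temperature.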

Test [11] in a line: qHTS assay to identify small molecule agonists of the endoplasmic reticulum stress response signaling pathway (AID 1159516; active means well fitted activation curve with a large enough effect in the signal ratio in the repeat runs, not every such curve was filed as active; the % refers to the signal ratio). The gist of the method:
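CellSensor ESRE-bla HeLa cells, carrying a beta-lactamase reporter driven by the ER stress response element, were plated overnight and exposed to compounds for 5 hr at 37 C. Reporter activity was read as FRET substrate fluorescence after 2 hr at room temperature.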

A short description of test [12]: qHTS assay to identify small molecule agonists of the endoplasmic reticulum stress response signaling pathway - cell viability counter screen (AID 1159517). Further: series mostly up to about 61 µM; nearly all actives have a fitted effect of over 50% in size. The gist of the method: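 ESRE-bla HeLa cells, 1,500 per well, seeded overnight then treated with compounds for 5 hr at 37 C. After the beta-lactamase read, viability in the same wells is measured by CellTiter-Glo luminescence after 30 min at room temperature.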

Test [13] can be described thus: qHTS assay to identify small molecule antagonists of the retinoid-related orphan receptor gamma (ROR-gamma) signaling pathway - cell viability counter screen (AID 1159520; active means well fitted curve in the direction sought with a large enough effect in the repeat runs; an effect the other way counts as inactive or inconclusive; further: nearly all actives have a fitted effect of over 50% in size). An outline of the steps:
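Tet-on ROR gamma CHO cells were given compounds for 2 hr, then doxycycline hyclate at 1 uM final, and incubated 16 hr at 37 C. Viability was measured as ATP content by CellTiter-Glo luminescence.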

The target of test [14] is Nuclear receptor ROR-gamma (Homo sapiens) (UniProt P51449). Description: qHTS assay to identify small molecule antagonists of the retinoid-related orphan receptor gamma (ROR-gamma) signaling pathway (AID 1159521; active means well fitted curve in the direction sought with a large enough effect in the repeat runs; an effect the other way counts as inactive or inconclusive; further: nearly all actives have a fitted effect of over 50% in size; further: potency means the concentration at half of the fitted maximal effect). The gist of the method: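 Inducible-expression reporter assay: doxycycline (1 uM final) switched on RORγ in CHO cells bearing a ROR response element-luciferase construct, with test compounds present from 2 h beforehand. Decreased luminescence after 16 h defined antagonist activity.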

A short description of test [15]: qHTS assay to identify small molecule agonists of the AP-1 signaling pathway - cell viability counter screen (AID 1159525). Further: nearly all actives have a fitted effect of over 55% in size. The gist of the method: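 AP-1-bla ME-180 cells in Opti-MEM with 0.5% dialyzed FBS, compound exposure 5 h at 37 C in 15-point titration. Viability read in the same wells as ATP content by CellTiter-Glo luminescence, normalised to tetra-n-octylammonium bromide and DMSO controls.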

Test [16] is described as follows: qHTS assay to identify small molecule agonists of the AP-1 signaling pathway (AID 1159526).
In test [17] the target is Retinoic acid receptor RXR-alpha (Homo sapiens) (UniProt P19793). Description: qHTS assay to identify small molecule agonists of the RXR signaling pathway (AID 1159527). Further: nearly all actives have a fitted effect of over 35% in size. The gist of the method:
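Compounds in DMSO were added to RXR-alpha-UAS-bla HEK 293T cells kept in 2% charcoal-stripped serum, and incubated 16 hr at 37 C with 5% CO2. Reporter signal came from a 2 hr B/G FRET substrate step.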

In test [18] the target is Peroxisome proliferator-activated receptor delta (Homo sapiens) (UniProt Q03181). As to the kind of experiment: qHTS assay to identify small molecule antagonists of the peroxisome proliferator-activated receptor delta (PPARd) signaling pathway (AID 743215; active means well fitted inhibition curve with a large enough effect in the signal ratio in the repeat runs, not every such curve was filed as active; the % refers to the signal ratio; further: series mostly up to about 62 µM). The gist of the method:
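PPARd UAS-bla HEK293H cells were pre-incubated 5 h at 37 C, then given test compounds in DMSO plus agonist L165041 (300 nM final). After 17 h at 37 C, beta-lactamase FRET substrate was added; fluorescence read after 2 h at room temperature.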

Test [19] can be described thus: qHTS assay to identify small molecule antagonists of the farnesoid-X-receptor (FXR) signaling pathway - cell viability counter screen (AID 743221; active means well fitted cell-killing curve with a large enough effect in the repeat runs, not every such curve was filed as active; further: nearly all actives have a fitted effect of over 50% in size). The gist of the method: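 Cytotoxicity is taken from ATP luminescence (CellTiter-Glo, 30 min, room temperature) in FXR-bla HEK 293T cells previously incubated 16 h at 37 C with compound and chenodeoxycholic acid at 50 uM final.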

Test [20] can be described thus: qHTS assay to identify small molecule antagonists of the vitamin D receptor (VDR) signaling pathway - cell viability counter screen (AID 743225; active means well fitted curve in the direction sought with a large enough effect in the repeat runs; an effect the other way counts as inactive or inconclusive; further: nearly all actives have a fitted effect of over 50% in size). The gist of the method: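 Same-well multiplex: following 16 h treatment of HEK 293T cells carrying a UAS-driven beta-lactamase reporter with compound and agonist (3 nM final), and a 2 h FRET substrate step, CellTiter-Glo was added and luminescence read after 30 min.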

Sequence of Peroxisome proliferator-activated receptor delta (Homo sapiens) (Q03181 whole entry, looked up): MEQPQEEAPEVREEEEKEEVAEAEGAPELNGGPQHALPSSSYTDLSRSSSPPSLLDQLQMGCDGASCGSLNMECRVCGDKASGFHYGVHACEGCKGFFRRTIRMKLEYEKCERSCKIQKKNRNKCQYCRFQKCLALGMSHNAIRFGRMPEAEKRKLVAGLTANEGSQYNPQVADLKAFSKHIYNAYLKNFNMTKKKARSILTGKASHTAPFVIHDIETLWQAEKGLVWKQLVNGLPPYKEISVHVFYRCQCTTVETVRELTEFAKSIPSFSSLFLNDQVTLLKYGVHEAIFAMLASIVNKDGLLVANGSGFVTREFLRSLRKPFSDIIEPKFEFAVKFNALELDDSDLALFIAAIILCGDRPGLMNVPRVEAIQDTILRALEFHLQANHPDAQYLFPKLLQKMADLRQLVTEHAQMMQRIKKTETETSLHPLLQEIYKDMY
Sequence of Vitamin D3 receptor (Homo sapiens) (P11473 whole entry, looked up): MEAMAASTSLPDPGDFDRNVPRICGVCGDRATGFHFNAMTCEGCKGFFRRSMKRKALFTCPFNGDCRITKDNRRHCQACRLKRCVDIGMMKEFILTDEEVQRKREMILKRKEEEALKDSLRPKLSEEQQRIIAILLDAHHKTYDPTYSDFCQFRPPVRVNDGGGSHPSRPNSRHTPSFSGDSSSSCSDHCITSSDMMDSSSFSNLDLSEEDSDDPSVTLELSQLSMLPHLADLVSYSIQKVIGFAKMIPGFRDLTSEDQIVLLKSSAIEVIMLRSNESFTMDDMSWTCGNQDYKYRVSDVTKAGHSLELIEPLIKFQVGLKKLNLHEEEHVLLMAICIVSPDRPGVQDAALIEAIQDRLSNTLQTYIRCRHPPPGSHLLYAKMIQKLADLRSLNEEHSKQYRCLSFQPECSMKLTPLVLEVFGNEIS
Sequence of Retinoic acid receptor RXR-alpha (Homo sapiens) (P19793 whole entry, looked up): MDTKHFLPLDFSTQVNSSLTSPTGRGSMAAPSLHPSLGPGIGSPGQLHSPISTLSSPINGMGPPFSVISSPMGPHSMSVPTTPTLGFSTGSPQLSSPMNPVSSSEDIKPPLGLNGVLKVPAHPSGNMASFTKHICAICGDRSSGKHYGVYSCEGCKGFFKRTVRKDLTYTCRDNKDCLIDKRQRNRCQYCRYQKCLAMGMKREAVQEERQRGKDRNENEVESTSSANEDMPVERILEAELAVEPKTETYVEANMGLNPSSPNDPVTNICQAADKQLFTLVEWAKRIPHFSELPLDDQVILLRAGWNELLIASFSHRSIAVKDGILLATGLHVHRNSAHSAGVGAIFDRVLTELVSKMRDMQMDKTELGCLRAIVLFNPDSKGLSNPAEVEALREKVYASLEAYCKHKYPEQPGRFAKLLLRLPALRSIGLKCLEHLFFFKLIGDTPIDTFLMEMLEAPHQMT

As for `CCCCN(CCCC)CCCC`, the outcome in test [1], in [2], in test [3], in test [5], in [6] and in test [7] was inactive. In addition, the call in test [9], in [10], in test [11], in test [12] and in [16] was inactive. For the same compound, the Potency result in test [4], in test [8], in [13], in [14], in [15] and in [17] was “inactive” throughout.
In the case of `CC1CCC(C(C)C)C(O)C1` (configuration not stated), the outcome in [1], in [2], in test [3], in test [5], in test [6] and in test [7] was inactive. The result in test [20], in test [9], in test [10], in test [11], in test [12] and in test [16] was inactive. Further, the Potency result in test [18], in test [4], in test [19], in test [8], in test [13] and in test [14] was “inactive” in each case. In addition, the Potency result in test [15] and in test [17] was “inactive” throughout.
With `C#C[C@]1(O)CC[C@H]2[C@@H]3CCC4=CC(=O)CC[C@@H]4[C@H]3CC[C@@]21C`, the compound was classed as inactive in test [1], in test [2], in [9], in [10], in [11] and in [12]. In [16], the call was inactive. The Potency result in test [18], in [4], in test [13] and in [15] was “inactive” throughout. Moreover, the Potency in test [14] is 30.6 µM (active).
For `c1ccc2scnc2c1`, the call in [1], in test [2], in test [6], in test [7], in [9] and in test [10] was inactive. Further, the compound was called inactive in test [11], in test [12] and in test [16]. Moreover, the Potency result in [4], in test [19], in [8], in test [13], in test [14] and in [15] was “inactive” throughout. Besides, the Potency result in test [17] was “inactive”.
As to `CC1CCC2CC1C2(C)C` (configuration not stated), the outcome in [2], in test [3], in test [5], in test [20], in test [9] and in test [10] was inactive. Further, the compound was called inactive in [11], in test [12] and in test [16]. Also, the Potency result in [4], in test [19], in [8], in test [13], in test [14] and in test [15] was “inactive” each time. Further, the Potency result in test [17] is “inactive”.
`CC1=CCC2CC1C2(C)C` (configuration not stated): the outcome in test [1], in test [2], in test [6], in test [9], in [10] and in test [11] was inactive. Also, the result in test [12] and in test [16] was inactive. Also, the Potency result in test [4], in test [8], in test [13], in test [14], in [15] and in [17] was “inactive” throughout.
As to `OCC(CO)(CBr)CBr`, the result in test [1], in test [2], in [3], in test [5], in [20] and in [9] was inactive. Further, the outcome in [10], in test [11], in test [12] and in test [16] was inactive. Also, the Potency result in test [4], in [19], in [8], in test [13], in [14] and in [15] was “inactive” in each case.
For the compound `O=c1[nH]nnc2ccccc12`, the call in test [1], in [2], in test [3], in test [5], in test [6] and in [7] was inactive. The outcome in test [9], in test [10], in test [11], in [12] and in [16] was inactive. Moreover, the Potency entry in test [18], in test [4], in test [19], in test [8], in [13] and in test [14] was “inactive” throughout. Further, the Potency result in test [15] was “inactive”.
As for `CSCCC=O`, the call in [1], in test [2], in [3], in test [5], in test [6] and in test [7] was inactive. In addition, the call in test [9], in test [10], in test [11], in test [12] and in test [16] was inactive. Besides, the Potency result in test [18], in [4], in test [19], in test [8], in test [13] and in test [14] was “inactive” each time. Further, the Potency entry in [15] was “inactive”.
